{
  "source": "PubChem BioAssay AID1159580",
  "about": "(chemical genetic matrix, 2015)",
  "test": "chemical genetic growth profiling, strain panel (AID 1159580);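 note: tested at 20 µM; growth read once vehicle control cultures reached saturation at 30 °C; 1 = growth at the plate median or of vehicle wells; lower values mean less growth of the strain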",
  "conditions": "growth OD",
  "note": "About 2,000 (36%) of roughly 5,500 compounds were called active. Not shown: some 18% with an inconclusive outcome. This is one part of the list. A number with no mark means an inactive call. Cut-off read from the data, not from the text of the source: active = normalized growth mostly below about 0.91 (no sharp cut-off); inconclusive = no clear call, values can overlap the other calls; inactive = mostly above about 0.92.",
  "data": [
    {"smiles": "COc1cc2c(cc1OC)C(=O)C(CC1CCN(Cc3ccccc3)CC1)C2", "note": "(stereo not given)", "values": [
      {"measurement": "normalized growth", "setting": "S. cerevisiae deletion strains, locus YJR066W, strain TOR1, active compounds read low", "value": 0.94},
      {"measurement": "normalized growth", "setting": "S. cerevisiae deletion strains, locus YJR075W, strain HOC1, active compounds read low", "value": "0.778 (active)"},
      {"measurement": "normalized growth", "setting": "S. cerevisiae deletion strains, locus YKL009W, strain mrt4, active compounds read low", "value": 0.986},
      {"measurement": "normalized growth", "setting": "S. cerevisiae deletion strains, locus YKL068W, active compounds read low", "value": 1},
      {"measurement": "normalized growth", "setting": "S. cerevisiae deletion strains, locus YKL085W, strain MDH1 (second series), active compounds read low", "value": 1.01},
      {"measurement": "normalized growth", "setting": "S. cerevisiae deletion strains, locus YKL085W, strain MDH1, active compounds read low", "value": 1.01},
      {"measurement": "normalized growth", "setting": "S. cerevisiae deletion strains, locus YKL160W, strain elf1, active compounds read low", "value": 0.933},
      {"measurement": "normalized growth", "setting": "S. cerevisiae deletion strains, locus YKR001C, strain vps1, active compounds read low", "value": 0.913},
      {"measurement": "normalized growth", "setting": "S. cerevisiae deletion strains, locus YKR026C, strain gcn3, active compounds read low", "value": 1.06},
      {"measurement": "normalized growth", "setting": "S. cerevisiae deletion strains, locus YKR091W, strain srl3, active compounds read low", "value": 0.981},
      {"measurement": "normalized growth", "setting": "S. cerevisiae deletion strains, locus YLL001W, strain dnm1, active compounds read low", "value": 0.993},
      {"measurement": "normalized growth", "setting": "S. cerevisiae deletion strains, locus YLL026W, active compounds read low", "value": 1},
      {"measurement": "normalized growth", "setting": "S. cerevisiae deletion strains, locus YLL041C, strain sdh2, active compounds read low", "value": 0.978},
      {"measurement": "normalized growth", "setting": "S. cerevisiae deletion strains, locus YLR027C, strain aat2, active compounds read low", "value": 0.963},
      {"measurement": "normalized growth", "setting": "S. cerevisiae deletion strains, locus YLR039C, strain RIC1, active compounds read low", "value": 0.772},
      {"measurement": "normalized growth", "setting": "S. cerevisiae deletion strains, locus YLR058C, strain SHM2, active compounds read low", "value": "0.874 (active)"},
      {"measurement": "normalized growth", "setting": "S. cerevisiae deletion strains, locus YLR102C, strain apc9, active compounds read low", "value": 1},
      {"measurement": "normalized growth", "setting": "S. cerevisiae deletion strains, locus YLR113W, strain HOG1, active compounds read low", "value": 1.05},
      {"measurement": "normalized growth", "setting": "S. cerevisiae deletion strains, locus YLR221C, strain rsa3, active compounds read low", "value": 0.975},
      {"measurement": "normalized growth", "setting": "S. cerevisiae deletion strains, locus YLR258W, strain gsy2, active compounds read low", "value": 0.982},
      {"measurement": "normalized growth", "setting": "S. cerevisiae deletion strains, locus YLR262C, strain YPT6 (second series), active compounds read low", "value": "0.589 (active)"},
      {"measurement": "normalized growth", "setting": "S. cerevisiae deletion strains, locus YLR262C, strain YPT6, active compounds read low", "value": 0.807},
      {"measurement": "normalized growth", "setting": "S. cerevisiae deletion strains, locus YLR268W, strain sec22, active compounds read low", "value": "0.837 (active)"},
      {"measurement": "normalized growth", "setting": "S. cerevisiae deletion strains, locus YLR320W, strain mms22, active compounds read low", "value": 0.928},
      {"measurement": "normalized growth", "setting": "S. cerevisiae deletion strains, locus YLR330W, strain CHS5, active compounds read low", "value": 0.953},
      {"measurement": "normalized growth", "setting": "S. cerevisiae deletion strains, locus YLR342W, strain FKS1 (second series), active compounds read low", "value": 0.909},
      {"measurement": "normalized growth", "setting": "S. cerevisiae deletion strains, locus YLR342W, strain FKS1, active compounds read low", "value": 0.989},
      {"measurement": "normalized growth", "setting": "S. cerevisiae deletion strains, locus YLR357W, strain rsc2, active compounds read low", "value": 1.13},
      {"measurement": "normalized growth", "setting": "S. cerevisiae deletion strains, locus YLR370C, strain arc18, active compounds read low", "value": 0.955},
      {"measurement": "normalized growth", "setting": "S. cerevisiae deletion strains, locus YLR371W, strain rom2, active compounds read low", "value": 0.986},
      {"measurement": "normalized growth", "setting": "S. cerevisiae deletion strains, locus YLR384C, strain iki3, active compounds read low", "value": 0.952},
      {"measurement": "normalized growth", "setting": "S. cerevisiae deletion strains, locus YLR418C, strain cdc73, active compounds read low", "value": "0.737 (active)"},
      {"measurement": "normalized growth", "setting": "S. cerevisiae deletion strains, locus YML016C, strain PPZ1, active compounds read low", "value": 0.949},
      {"measurement": "normalized growth", "setting": "S. cerevisiae deletion strains, locus YML032C, strain rad52, active compounds read low", "value": "0.675 (active)"},
      {"measurement": "normalized growth", "setting": "S. cerevisiae deletion strains, locus YML120C, strain ndi1, active compounds read low", "value": 0.973},
      {"measurement": "normalized growth", "setting": "S. cerevisiae deletion strains, locus YML124C, strain tub3, active compounds read low", "value": 1.02},
      {"measurement": "normalized growth", "setting": "S. cerevisiae deletion strains, locus YMR058W, strain fet3, active compounds read low", "value": 0.994},
      {"measurement": "normalized growth", "setting": "S. cerevisiae deletion strains, locus YMR078C, strain ctf18, active compounds read low", "value": 0.988},
      {"measurement": "normalized growth", "setting": "S. cerevisiae deletion strains, locus YMR125W, strain sto1, active compounds read low", "value": 0.94},
      {"measurement": "normalized growth", "setting": "S. cerevisiae deletion strains, locus YMR129W, active compounds read low", "value": 0.992},
      {"measurement": "normalized growth", "setting": "S. cerevisiae deletion strains, locus YMR205C, strain PFK2, active compounds read low", "value": 0.979},
      {"measurement": "normalized growth", "setting": "S. cerevisiae deletion strains, locus YMR223W, strain ubp8, active compounds read low", "value": "0.86 (active)"},
      {"measurement": "normalized growth", "setting": "S. cerevisiae deletion strains, locus YMR231W, strain pep5, active compounds read low", "value": 0.996},
      {"measurement": "normalized growth", "setting": "S. cerevisiae deletion strains, locus YMR263W, strain SAP30, active compounds read low", "value": 0.936},
      {"measurement": "normalized growth", "setting": "S. cerevisiae deletion strains, locus YMR307W, strain GAS1, active compounds read low", "value": 0.971},
      {"measurement": "normalized growth", "setting": "S. cerevisiae deletion strains, locus YNL067W, strain RPL9B, active compounds read low", "value": "0.787 (active)"},
      {"measurement": "normalized growth", "setting": "S. cerevisiae deletion strains, locus YNL071W, strain lat1, active compounds read low", "value": 0.956},
      {"measurement": "normalized growth", "setting": "S. cerevisiae deletion strains, locus YNL128W, strain TEP1, active compounds read low", "value": 0.919},
      {"measurement": "normalized growth", "setting": "S. cerevisiae deletion strains, locus YNL153C, strain GIM3, active compounds read low", "value": 0.876},
      {"measurement": "normalized growth", "setting": "S. cerevisiae deletion strains, locus YNL183C, strain NPR1, active compounds read low", "value": 0.955},
      {"measurement": "normalized growth", "setting": "S. cerevisiae deletion strains, locus YNL209W, strain ssb2, active compounds read low", "value": 0.988},
      {"measurement": "normalized growth", "setting": "S. cerevisiae deletion strains, locus YNL233W, strain BNI4, active compounds read low", "value": "0.75 (active)"},
      {"measurement": "normalized growth", "setting": "S. cerevisiae deletion strains, locus YNL248C, strain rpa49, active compounds read low", "value": 0.967},
      {"measurement": "normalized growth", "setting": "S. cerevisiae deletion strains, locus YNL250W, strain rad50, active compounds read low", "value": "0.802 (active)"},
      {"measurement": "normalized growth", "setting": "S. cerevisiae deletion strains, locus YNL271C, strain bni1, active compounds read low", "value": 0.977},
      {"measurement": "normalized growth", "setting": "S. cerevisiae deletion strains, locus YNL298W, strain CLA4, active compounds read low", "value": 0.918},
      {"measurement": "normalized growth", "setting": "S. cerevisiae deletion strains, locus YNL307C, strain MCK1, active compounds read low", "value": "0.665 (active)"},
      {"measurement": "normalized growth", "setting": "S. cerevisiae deletion strains, locus YNL322C, strain KRE1 (second series), active compounds read low", "value": 0.981},
      {"measurement": "normalized growth", "setting": "S. cerevisiae deletion strains, locus YNR049C, strain mso1, active compounds read low", "value": 1.01},
      {"measurement": "normalized growth", "setting": "S. cerevisiae deletion strains, locus YNR052C, strain pop2, active compounds read low", "value": "0.805 (active)"},
      {"measurement": "normalized growth", "setting": "S. cerevisiae deletion strains, locus YOL006C, strain TOP1, active compounds read low", "value": "0.335 (active)"},
      {"measurement": "normalized growth", "setting": "S. cerevisiae deletion strains, locus YOL012C, strain htz1", "value": 1.03},
      {"measurement": "normalized growth", "setting": "S. cerevisiae deletion strains, locus YOL147C, strain pex11, active compounds read low", "value": 0.976},
      {"measurement": "normalized growth", "setting": "S. cerevisiae deletion strains, locus YOR001W, strain rrp6, active compounds read low", "value": 0.931},
      {"measurement": "normalized growth", "setting": "S. cerevisiae deletion strains, locus YOR061W, strain CKA2, active compounds read low", "value": 0.989},
      {"measurement": "normalized growth", "setting": "S. cerevisiae deletion strains, locus YOR069W, strain VPS5, active compounds read low", "value": "1.12 [resistant] (active)"},
      {"measurement": "normalized growth", "setting": "S. cerevisiae deletion strains, locus YOR070C, strain gyp1, active compounds read low", "value": 1.02},
      {"measurement": "normalized growth", "setting": "S. cerevisiae deletion strains, locus YOR080W, strain dia2, active compounds read low", "value": 0.953},
      {"measurement": "normalized growth", "setting": "S. cerevisiae deletion strains, locus YOR083W, strain WHI5, active compounds read low", "value": 0.973},
      {"measurement": "normalized growth", "setting": "S. cerevisiae deletion strains, locus YOR106W, strain vam3, active compounds read low", "value": 0.902},
      {"measurement": "normalized growth", "setting": "S. cerevisiae deletion strains, locus YOR136W, strain idh2, active compounds read low", "value": 0.984},
      {"measurement": "normalized growth", "setting": "S. cerevisiae deletion strains, locus YOR144C, strain elg1, active compounds read low", "value": 0.992},
      {"measurement": "normalized growth", "setting": "S. cerevisiae deletion strains, locus YOR184W, strain ser1, active compounds read low", "value": "0.776 (active)"},
      {"measurement": "normalized growth", "setting": "S. cerevisiae deletion strains, locus YOR231W, strain MKK1, active compounds read low", "value": 0.977},
      {"measurement": "normalized growth", "setting": "S. cerevisiae deletion strains, locus YOR265W, strain rbl2, active compounds read low", "value": 0.974},
      {"measurement": "normalized growth", "setting": "S. cerevisiae deletion strains, locus YOR270C, strain vph1, active compounds read low", "value": "0.608 (active)"},
      {"measurement": "normalized growth", "setting": "S. cerevisiae deletion strains, locus YOR290C, strain snf2, active compounds read low", "value": 1.04},
      {"measurement": "normalized growth", "setting": "S. cerevisiae deletion strains, locus YOR316C, strain cot1, active compounds read low", "value": 1.01},
      {"measurement": "normalized growth", "setting": "S. cerevisiae deletion strains, locus YPL051W, strain arl3, active compounds read low", "value": 0.938},
      {"measurement": "normalized growth", "setting": "S. cerevisiae deletion strains, locus YPL055C, strain LGE1, active compounds read low", "value": "0.738 (active)"},
      {"measurement": "normalized growth", "setting": "S. cerevisiae deletion strains, locus YPL078C, strain atp4, active compounds read low", "value": 0.947},
      {"measurement": "normalized growth", "setting": "S. cerevisiae deletion strains, locus YPL106C, strain sse1, active compounds read low", "value": 1.12},
      {"measurement": "normalized growth", "setting": "S. cerevisiae deletion strains, locus YPL240C, strain hsp82, active compounds read low", "value": 0.996},
      {"measurement": "normalized growth", "setting": "S. cerevisiae deletion strains, locus YPL256C, strain CLN2, active compounds read low", "value": 0.952},
      {"measurement": "normalized growth", "setting": "S. cerevisiae deletion strains, locus YPR119W, strain clb2, active compounds read low", "value": 1},
      {"measurement": "normalized growth", "setting": "S. cerevisiae deletion strains, locus YPR141C, strain kar3, active compounds read low", "value": 0.975},
      {"measurement": "normalized growth", "setting": "S. cerevisiae deletion strains, locus YPR163C, strain tif3, active compounds read low", "value": "0.692 (active)"},
      {"measurement": "normalized growth", "setting": "S. cerevisiae deletion strains, locus YPR167C, strain met16, active compounds read low", "value": 0.984},
      {"measurement": "normalized growth", "setting": "S. cerevisiae deletion strains, strain wtn01, active compounds read low", "value": "0.777 (active)"},
      {"measurement": "normalized growth", "setting": "S. cerevisiae strains, strain wild type, active compounds read low", "value": "0.874 (active)"}
    ]}
  ]
}
